# Screening results: PubChem BioAssay, several laboratories
# A selection: hits, their analogues and other compounds. The true share with any hit is near 4.1%.
# tim23-1 inh: tim23-1 yeast growth inhibition; S. cerevisiae tim23-1 growth, BacTiter-Glo luminescence, 24 h; inhibition, % at 20 µM; actives 1.3% (n = 330,000); AID 463212;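 active means growth inhibition of the mutant yeast at or above 50%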;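 further: temperature-sensitive mutant grown at 25 °C; plate controls were DMSO-treated mutant yeast for no effect and medium wells lacking yeast for full effect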
# NALP1 yeast inh: inhibitors of NALP1 inflammasome in yeast; inhibition, % at 10 µM; actives 0.61% (n = 280,000); S. cerevisiae NALP1/ASC/caspase-1 growth, X-gal OD620, 72 h; AID 2071; in the data active means inhibition mostly above about 24%, no sharp cut-off; inactive means mostly below about 32%
# tim10-1 inh: inhibits growth of tim10-1 mutant yeast; inhibition, % at 20 µM; actives 2.2% (n = 330,000); S. cerevisiae tim10-1 ts strain growth, BacTiter-Glo, 24 h;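 active means inhibition of at least 40%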;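 further: mutant grown at 25 °C; 0% = DMSO wells with yeast and 100% = wells holding no yeast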
# NLRP3 yeast inh: inhibitors of NALP3 inflammasome in yeast | Yeast reconstituted NLRP3/ASC/caspase-1, beta-gal luminescence, 24 h | actives 0.39% (n = 330,000) | inhibition, % at 10 µM;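 active means inhibition of 50% or more; inactive means inhibition below 50%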;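 further: plate controls were induced DMSO wells for no effect and uninduced yeast grown without galactose for full effect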
# TIM10 inh: growth inhibitors of TIM10 yeast strain | S. cerevisiae TIM10 strain growth, BacTiter-Glo luminescence, 24 h | inhibition, % at 10 µM | actives 1.4% (n = 330,000);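 active means inhibition of 40% or more at the single tested concentration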;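 further: wild-type TIM10 isogenic control strain grown at permissive 25 °C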
# PfHsp90 set2: growth inhibition of yeast expressing Plasmodium Hsp90; S. cerevisiae expressing PfHsp90, BacTiter-Glo ATP, 48 h; yeast lacking PDR1 and PDR3 efflux regulators; inhibition, % at 9.4 µM; actives 0.32% (n = 310,000);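 active means every replicate shows inhibition above about 80%, whatever the replicate mean, limit read from the data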;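 further: 0% = DMSO neutral controls and 100% = 20 µM radicicol positive controls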
# tim10-1 conf: confirmation of tim10-1 mutant yeast growth inhibitors; shares compounds with tim10-1 inh; S. cerevisiae tim10-1 ts strain growth, BacTiter-Glo, 24 h; inhibition, % at 20 µM; actives 56% (n = 7,400); AID 463213;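 active means inhibition of yeast growth at or above a set limit in either of two repeat tests at 20 µM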;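 further: tim10-1 mutant grown at permissive 25 °C to find synthetic lethal compounds; 0% = DMSO yeast wells and 100% = medium wells without yeast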
# TIM10 conf: TIM10 yeast growth inhibition, confirmed | shares compounds with TIM10 inh | S. cerevisiae tim10 strain growth, BacTiter-Glo luminescence, 24 h | inhibition, % at 10 µM | actives 63% (n = 4,600) | AID 463215;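 active means inhibition of yeast growth at or above a set limit in either of two replicates at 10 µM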;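 further: this counterscreen used the strain with wild-type TIM10; 0% = yeast with DMSO and 100% = medium wells lacking yeast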
# * marks the source's active call; other numbers are inactive results; . = no result shown.
SMILES,tim23-1 inh,NALP1 yeast inh,tim10-1 inh,NLRP3 yeast inh,TIM10 inh,PfHsp90 set2,tim10-1 conf,TIM10 conf
O=C(NCCc1ccc(F)cc1)c1ccc(NS(=O)(=O)c2ccc3[nH]c(=O)[nH]c3c2)cc1,1,.,-14,7,-2,-23,.,.
COc1ccc(OCCOC(=O)c2ccc(F)c(S(=O)(=O)N3CCOCC3)c2)cc1,18,.,3,33,3,10,.,.
CC(C)c1ccccc1NC(=O)CN1C(=O)c2ccccc2C1=O,18,22,2,12,-4,11,.,.
CCc1ccc(NC(=S)N2CCCCCCC2)cc1,29,3,42*,11,41*,-13,31,17
CCC(C)N(CC(=O)Nc1cccc(C)c1C)C(=O)CCl (centres undefined),45,-5,53*,13,54*,-9,47*,46*
COc1ccc(NC(=O)CN(C)C(=O)C(Sc2ccccc2)c2ccccc2)cc1 (centres undefined),27,.,10,22,4,-12,.,.
O=C1CC(c2ccc3c(c2)OCCO3)Oc2ccc([N+](=O)[O-])cc21 (centres undefined),47,-5,42*,9,45*,-14,39*,54*
COc1ccc2[nH]cc(/C=C/C(=O)c3ccccc3)c2c1,37,6,61*,22,71*,21,52*,74*
O=c1[nH][nH]c(-c2ccccc2O)c1C(C[N+](=O)[O-])c1ccc(Cl)cc1Cl (centres undefined),37,70*,55*,16,42*,0,30*,-5
O=[N+]([O-])c1cccnc1N1CCC(c2cc(-c3cccc(C(F)(F)F)c3)n[nH]2)CC1,-4,11,43*,19,52*,1,30*,-17
CN1/C(=C\C(=S)Nc2ccccc2)C(C)(C)c2ccccc21,34,3,51*,9,48*,2,47*,56*
COCCN=c1scc(-c2ccco2)n1/N=C/c1ccc(O)c(O)c1O,-14,-4,-5,18,26,.,.,.
CC1(C(=O)OCC(=O)Nc2ccc(S(=O)(=O)N3CCOCC3)cc2)CC1(Cl)Cl (centres undefined),5,.,3,6,-7,32,.,.
N/C(=N\OC(=O)c1ccccc1Br)c1cccc([N+](=O)[O-])c1,39,11,79*,26,41*,-21,84*,54*
O=C(N/N=C/c1ccc([N+](=O)[O-])o1)c1cc2ccccc2o1,40,.,59*,11,45*,3,56*,79*
CC1CN(c2nc3c(c(=O)n(Cc4ccc(Cl)c(Cl)c4)c(=O)n3C)n2C)CC(C)O1 (centres undefined),39,11,49*,7,45*,-40,43*,33*
NC(=O)C[C@H](N)c1cn([C@@H](CC(N)=O)C(=O)N2CCNCC2)nn1,-1,.,9,6,6,19,.,.
CN1CCN(C(c2cccc(Cl)c2)c2ccccc2Cl)CC1 (centres undefined),-26,24,12,-70,21,23,.,.
CC(c1nnnn1C(C)(C)C)N(Cc1cccnc1)Cc1ccccc1Cl (centres undefined),31,12,50*,8,42*,2,34*,32*
CC[C@@H]1C(c2ccccc2)=NN(c2ccccc2)[C@H]1C(=O)N1CCOC1=O,48,.,22,.,10,-29,.,.
COC(=O)c1sc(NC(=O)c2c(F)cccc2F)c(C#N)c1C,29,5,45*,-36,41*,.,38*,26
O=C(COc1cccc2cccnc12)N1CCc2ccccc2C1,19,3,23,17,27,2,.,.
CCOC(=O)c1c(C)[nH]c(C)c1C(=O)COC(=O)[C@@H](NC(=O)c1ccco1)C(C)C,13,.,16,7,7,-14,.,.
CCOC(=O)c1sc(NC(=O)C2CCC2)cc1C,49,6,44*,20,55*,-7,42*,36*
c1ccc(-c2c(-c3ccccc3)n(Cc3ccco3)c3ncnc(NCCCn4ccnc4)c23)cc1,-31,64,40*,6,45*,104*,38*,11
SMILES,tim23-1 inh,NALP1 yeast inh,tim10-1 inh,NLRP3 yeast inh,TIM10 inh,PfHsp90 set2,tim10-1 conf,TIM10 conf
CC(=O)Nc1ccc(Oc2nc(-c3ccccn3)nc3ccccc23)cc1,2,19,17,0,18,-8,.,.
O=C(OCc1ccc(Br)cc1)c1ccncc1,1,9,23,15,6,-42,.,.
CCCCn1c(CCC)nc([N+](=O)[O-])c1Sc1ccc(Cl)cn1,47,3,44*,1,49*,-22,40*,42*
O=C1CC(N2CCC(c3nc4ccccc4o3)CC2)C(=O)N1c1cc(Cl)cc(Cl)c1 (centres undefined),33,-18,41*,17,41*,.,12,22
COc1ccc(C2C(=O)c3ccccc3C2=O)cc1OC,7,8,7,2,13,-5,.,.
Cc1ccc(N2C(=O)c3cccc4c([N+](=O)[O-])ccc(c34)C2=O)c2cccnc12,6,.,9,-4,-22,-34,.,.
Cc1ccc(C(OCC(O)CNCc2ccc(F)cc2)c2ccccc2)cc1 (centres undefined),40,22,64*,33,68*,1,74*,61*
Cc1cc(C)c(C)c(S(=O)(=O)NCC(=O)Nc2ccccc2F)c1C,25,-11,26,5,7,3,.,.
CC(C)C(NC(=O)c1ccc(F)cc1)C(=O)N1CCN(C(=O)c2ccco2)CC1 (centres undefined),15,.,5,3,1,-2,.,.
O=c1cc(-c2c(F)c(F)c(F)c(F)c2F)oc2c(F)c(F)c(F)c(F)c12,31,-3,42*,20,54*,.,46*,41*
CC[n+]1c(/C=C/c2c[nH]c3ccccc23)ccc2cc(C)ccc21,27,-4,67*,33,59*,24,70*,38*
O=c1c2ccccc2nc2c3ccccc3c(Cl)nn12,.,0,.,.,.,.,.,.
Cc1ccc(S(=O)(=O)Nc2cncnc2NS(=O)(=O)c2ccc(C)cc2)cc1,.,.,.,.,.,12,.,.
C/C(=N\NC(=S)NCc1ccccc1)c1cccc(Br)c1,30,19,42*,-5,45*,-12,27,24
S=C(NCCc1ccccc1)NCc1cccc(Cl)c1,40,-2,27,12,29,-18,.,.
